PostGolgi ctrl: growth inhibition of yeast control strain, primary screen, counter-screen for post-Golgi transport modulator project. efflux-deficient yeast background strain, growth absorbance A615, 16 h. inhibition, % at 10 µM. actives 5% (n = 98,000)
hDAT+cocaine: changed hDAT dopamine uptake under cocaine IC80, either direction, primary screen, cocaine antagonist project, cell-based, LLC-PK1 hDAT, [14C]-dopamine uptake, MLSMR; Sodium-dependent dopamine transporter (Homo sapiens), Q01959; LLC-PK1 hDAT cells, [14C]-dopamine uptake with cocaine IC80; actives deviate in either direction; B-score at 10 µM; actives 1.3% (n = 110,000); AID 449768, 2010;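 active = Z score or B-score, a plate-position-corrected score, falls beyond the plate's 99.7% confidence bounds, in either direction; inactive = both scores lie inside the 99.7% bounds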;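 also: scored against the spread of the other compound wells on the same plate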
Target sequence (Q01959 whole entry, looked up): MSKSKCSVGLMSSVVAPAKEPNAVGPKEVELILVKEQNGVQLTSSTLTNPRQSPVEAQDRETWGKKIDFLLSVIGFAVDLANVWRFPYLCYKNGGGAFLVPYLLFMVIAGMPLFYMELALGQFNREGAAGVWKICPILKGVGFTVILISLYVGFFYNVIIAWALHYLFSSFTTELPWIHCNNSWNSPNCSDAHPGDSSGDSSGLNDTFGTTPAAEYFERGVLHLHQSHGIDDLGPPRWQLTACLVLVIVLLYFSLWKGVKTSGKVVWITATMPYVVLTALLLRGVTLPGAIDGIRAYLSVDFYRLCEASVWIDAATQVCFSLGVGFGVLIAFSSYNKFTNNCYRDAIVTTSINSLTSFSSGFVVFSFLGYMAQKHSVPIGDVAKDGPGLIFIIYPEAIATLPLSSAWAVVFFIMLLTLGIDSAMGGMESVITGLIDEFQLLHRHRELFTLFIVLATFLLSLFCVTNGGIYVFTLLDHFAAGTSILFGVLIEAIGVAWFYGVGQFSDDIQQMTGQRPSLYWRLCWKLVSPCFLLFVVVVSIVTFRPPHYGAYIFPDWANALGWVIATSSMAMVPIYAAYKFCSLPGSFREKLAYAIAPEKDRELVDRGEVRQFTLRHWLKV
Cav3 T inh: Cav3.2 calcium influx blockers – cell-based, Fluo-4 calcium fluorescence, FDSS, MLSMR library, primary screen; Voltage-dependent T-type calcium channel subunit alpha-1H (Homo sapiens), O95180; Cav3.2-expressing cells; active compounds read low; B-score at 10 µM; actives 4% (n = 100,000);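 active = single-dose well whose peak fluorescence ratio is a statistical outlier from its plate by either plate-standardised score or position-corrected B-score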
PostGolgi yeast: phenotypic screen on post-Golgi transport, primary screen. AID 739, 2007. inhibition, % at 10 µM. post-Golgi transport phenotypic cell assay. actives 0.9% (n = 98,000);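 also: yeast cells grown in 1536-well plates; yeast grown about 18 h at 30C before absorbance read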
PLAP activator: PLAP enzyme activators, biochemical, luminescence, HTS | activation fold at 20 µM | Alkaline phosphatase, placental type (Homo sapiens), P05187 | purified PLAP enzyme, luminescent substrate read-out; active compounds read high | AID 696, 2007 | actives 1.2% (n = 96,000); in the data active = activation fold above about 2
* hit, by the source's call; nt = not tested or not shown. In the library only some 9.6% were active in any assay of this set; here they are far more common. Rule as the data show it, unless noted: active = inhibition above about 30%; inactive = the rest.

SMILES	PostGolgi ctrl	hDAT+cocaine	Cav3 T inh	PostGolgi yeast	PLAP activator
COC(=O)C1=C(C(=O)OC)[C@@H]2N(C)c3ccccc3[C@@]23C[C@@H](CO)N(C(=O)C2CCC2)C3=N1	nt	0.013	-0.73	nt	nt
Nc1c(C(=O)NCC2CCCO2)c2nc3ccccc3nc2n1-c1ccccc1 (stereo not given)	19	0.45	-5.6*	0	1.4
COc1cc(C2c3c(-c4cc(C)cc(C)c4O)n[nH]c3C(=O)N2CCCO)cc(OC)c1OC (stereo not given)	-1	0.058	1.6	6	2.1*
NC(=O)SCC(=O)Nc1cccc(Cl)c1	2	0.017	-5.4*	-8	1.5
O=C(CSc1nnc(Cc2ccccc2)n1Cc1ccco1)NC12CC3CC(CC(C3)C1)C2	18	0.41	-3.2*	-8	1.7
CC1(C(=O)O)CCC(C(=O)N2CCOCC2)C1(C)C (stereo not given)	-1	-0.75	-0.03	-4	1.1
CCN(CC)c1ccc2cc(C(C)=O)c(=O)oc2c1	6	-1	-10*	1	0.9
CC1(C)CC(NCc2ccc3c(c2)OCO3)CCO1 (stereo not given)	3	-0.77	0.031	-10	1
Cn1cccc1Cc1nnc(SCC(=O)Nc2ccccc2F)n1-c1ccc(F)cc1	18	-0.98	-2.4	-1	1.2
N#Cc1cc2sc3nnc(-c4ccncc4)n3c2cc1C#N	37*	0.2	2.1	6	0.8
Cn1c(C(=O)N2CCCc3ccccc32)cc2sccc21	13	0.46	-3.8	-6	1.1
CCn1c(C)c(C(C)=O)c(SC)nc1=S	2	-0.28	0.31	-2	0.9
CO/N=C(/CS(=O)(=O)Cc1ccccc1Cl)c1ccc(Cl)cc1Cl	33*	-0.3	-0.99	-1	0.9
Cc1cccc2cc(CN(Cc3ccco3)C(=O)Nc3cccc(C#N)c3)c(Cl)nc12	12	-0.68	-4.5*	-5	1
CCOC(=O)C1=C(c2ccccc2)Nc2ncnn2C1c1cccc(OC)c1OC (stereo not given)	1	-0.81	3.4*	5	1.5
Cc1ccc(/C=N/n2cnc3sc(-c4ccccc4)cc3c2=O)o1	2	0.5	-0.39	65*	0.9
CCn1c(-c2ccccc2)ccc(C#N)c1=O	9	0.012	-0.96	-1	1
CC(=O)Nc1ccccc1-c1nc2ccc(C(=O)N3CCN(c4cc(C)ccc4C)CC3)cc2[nH]c1=O	7	0.5	-3.7*	-6	1.6
O=C(COC(=O)C12CC3CC(CC(C3)C1)C2)Nc1ncc(Cl)cc1Cl	21	0.89	-1	-2	1
CCN(CC)CCNC(=O)c1ccc2c(=O)n(CCc3ccccc3)c(=O)[nH]c2c1	13	1.2	1	-2	1.3
COc1ccc(C(=O)NC(=S)NNC(=O)Cc2cccs2)cc1	21	0.14	-4.9*	18	1.5
COc1ccc(SCC(=O)c2cc(C)c(OC(=S)N(C)C)c(C)c2)cc1	1	0.89	-4.5*	-9	1.3
O=C1c2[nH]nc(-c3ccccc3O)c2C(c2ccccc2)N1Cc1ccco1 (stereo not given)	38*	0.82	-3.4	1	1.5
c1ccc(-c2cc(-c3nn4c(-c5ccco5)nnc4s3)c3ccccc3n2)cc1	38*	1	-0.76	-4	1.5
CSc1nc2c(c(C(F)(F)F)n1)CC(C)CC2 (stereo not given)	4	-0.3	0.88	9	1
SMILES	PostGolgi ctrl	hDAT+cocaine	Cav3 T inh	PostGolgi yeast	PLAP activator
COc1ccccc1OCC(=O)N(Cc1nc(-c2ccc(Cl)cc2)no1)C(C)C	46*	-1.4	-5*	-8	1.6
CC(=O)c1ccc(S(=O)c2ccccc2)cc1 (stereo not given)	7	-0.51	-0.19	3	1
O=S(=O)(c1cccs1)N1CCN(CC(O)COc2cc(Cl)ccc2Cl)CC1 (stereo not given)	33*	-0.87	-2.6	2	0.9
CCCS(=O)(=O)N1CCN(C(=O)c2cc(OC)cc(OC)c2)CC1	-1	-0.26	0.36	-5	1.1
CC1C(c2ccccc2)N(C)C(c2ccccc2)CC1(O)c1ccccc1 (stereo not given)	16	-0.48	-6.8*	9	0.6
C=CCc1c(C)nc(SC)nc1Nc1ccc(C(=O)O)cc1	8	0.055	0.52	23	1.1
COc1ccc(S(=O)(=O)Nc2ccccc2SC)cc1C	36*	-0.0084	nt	1	1.2
COn1c(SCc2ccc(C)cc2C)nc2ccccc2c1=O	15	-0.21	-2	-8	1
O=C(CSCCO)Nc1ccc(C2CCCCC2)cc1	22	3.1*	-0.64	2	1.2
CCCCN(CCCNC(=O)c1c(C)cc(=O)oc1C)c1ccccc1	32*	0.4	-0.76	-7	1.3
Cc1cc(C)n(-c2ccc(C(=O)C(C#N)c3nc4ccccc4n3C)cc2)n1 (stereo not given)	33*	-0.69	0.81	13	1.2
CCCC(c1nnnn1Cc1ccco1)N1CCN(c2cc(Cl)ccc2C)CC1 (stereo not given)	16	1.3	-6.9*	3	1.1
CCN(CC(=O)NCc1cccs1)S(=O)(=O)c1ccc(C(C)C)cc1	22	0.8	-4*	-6	0.9
CC1CCN(C(=O)c2ccc(CSc3nc4ccncc4n3Cc3ccc(F)cc3)cc2)CC1	nt	3.5*	-2.9	nt	nt
C/C(=N\OC(=O)c1ccc(F)cc1)c1sc(-c2ccccc2)nc1C	4	0.34	-0.11	-9	1
CNC(=O)C1CC(=O)N(c2ccc(C)cc2)C1 (stereo not given)	3	0.63	-3.8*	0	1
O=S(=O)(c1ccccc1)c1cnn(-c2ccccc2)c1-c1ccc(F)cc1	30	0.4	-5.8*	-3	0.8
Nc1cc(-c2ccc(Cl)cc2)nn1S(=O)(=O)c1ccccc1	14	-0.072	-1.2	-6	1
CC1CN(C(=O)Nc2ccc3c(c2)OCO3)CC(C)O1 (stereo not given)	19	-0.037	1.3	4	1.3
CCCN(CCC)S(=O)(=O)c1cc(Br)cc2c1N(C(=O)CC)CC2	19	0.5	-0.22	-1	1.5
Clc1cccc(Cl)c1CO/N=C/c1c(-c2ccccc2)nc2n1CCS2	30*	0.1	-1.1	-3	1.1
O=C(CN1C2CCCC1CC(NC(=O)c1ccco1)C2)Nc1ccccc1 (stereo not given)	4	0.84	2	1	1.3
COc1ccc(-c2cc(C(=O)N3CCN(c4ccccn4)CC3)c3ccccc3n2)cc1	13	0.85	0.17	20	1

Screens deposited in PubChem by several laboratories.
